Common to all, as to design: scale not given: direction of the effect not stated beside the values
In test [1] the target is Protein translocase subunit SecA (Escherichia coli (strain K12)) (UniProt P10408). Description: Assay to Identify E. coli SecA ATPase Inhibitors. The test is classed as functional. The following applies: 30 µM.
In test [2] the target is T1, Ubiquitin-activating enzyme e1, putative (Leishmania donovani (strain BPK282A1)) (UniProt E9BSI1).
T1 sequence (whole entry): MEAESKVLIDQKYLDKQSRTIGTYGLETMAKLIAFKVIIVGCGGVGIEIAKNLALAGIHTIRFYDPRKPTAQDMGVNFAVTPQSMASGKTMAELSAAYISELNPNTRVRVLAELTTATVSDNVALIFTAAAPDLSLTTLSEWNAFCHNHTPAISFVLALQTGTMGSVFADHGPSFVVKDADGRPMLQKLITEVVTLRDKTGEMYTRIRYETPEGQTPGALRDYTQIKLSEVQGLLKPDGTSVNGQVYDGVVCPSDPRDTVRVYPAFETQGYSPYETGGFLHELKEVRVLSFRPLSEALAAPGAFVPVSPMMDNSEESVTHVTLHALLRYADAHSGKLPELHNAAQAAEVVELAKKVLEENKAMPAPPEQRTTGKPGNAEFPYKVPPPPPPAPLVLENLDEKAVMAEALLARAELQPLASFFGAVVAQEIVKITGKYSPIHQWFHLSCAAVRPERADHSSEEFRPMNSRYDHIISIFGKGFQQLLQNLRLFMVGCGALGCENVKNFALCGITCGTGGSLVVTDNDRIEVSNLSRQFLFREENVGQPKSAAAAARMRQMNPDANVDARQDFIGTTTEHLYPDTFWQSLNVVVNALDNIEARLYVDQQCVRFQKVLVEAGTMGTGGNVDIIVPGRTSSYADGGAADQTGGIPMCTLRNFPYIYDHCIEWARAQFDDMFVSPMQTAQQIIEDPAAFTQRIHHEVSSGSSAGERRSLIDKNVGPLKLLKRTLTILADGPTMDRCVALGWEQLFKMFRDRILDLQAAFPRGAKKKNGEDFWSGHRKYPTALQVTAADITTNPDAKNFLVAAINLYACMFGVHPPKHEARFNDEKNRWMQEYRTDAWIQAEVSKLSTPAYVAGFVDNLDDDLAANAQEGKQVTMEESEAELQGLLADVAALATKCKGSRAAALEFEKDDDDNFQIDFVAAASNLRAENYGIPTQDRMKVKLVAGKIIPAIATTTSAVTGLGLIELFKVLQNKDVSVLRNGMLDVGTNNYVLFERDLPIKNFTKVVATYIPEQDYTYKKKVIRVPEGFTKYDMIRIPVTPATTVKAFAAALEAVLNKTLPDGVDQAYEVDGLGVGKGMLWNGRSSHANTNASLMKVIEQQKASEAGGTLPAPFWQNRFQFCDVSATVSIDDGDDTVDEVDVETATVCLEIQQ
The experiment in a line: Leishmania donovani Ubiquitin Activating Enzyme (LdE1). As to conditions: 30 µM. It counts as functional.

Test [3] has as its target AMP-activated protein kinase, AMPK (Homo sapiens) (UniProt P54646+O43741+P54619+Q9UGJ0+Q9Y478+Q13131+Q9UGI9). The experiment in a line: AMP-dependent Kinase enzyme assay. An in vitro enzyme assay that detects ADP turnover that is directly proportional to AMPK activity. This uses naive AMPK that is activated during the assay with MK-8722. It counts as functional. The following applies: 30 µM.

In test [4] the target is Sialic acid-binding Ig-like lectin 9 (Homo sapiens) (UniProt Q9Y336). Description: Hs-Siglec9 ALPHAscreen SOP 20170721. The following applies: 10 µM. (In general: Alpha assays give light when donor and acceptor beads are brought close together.)
The test system of the next test is Trypanosoma cruzi. Description: Trypanosoma cruzi phosphomannomutase and mannose-1-phosphate guanylyltransferase assay. The test is classed as functional. As to conditions: 10 µM.
In test [5] the target is T2, Arginase-2, mitochondrial (Homo sapiens) (UniProt P78540).
T2 sequence (whole entry): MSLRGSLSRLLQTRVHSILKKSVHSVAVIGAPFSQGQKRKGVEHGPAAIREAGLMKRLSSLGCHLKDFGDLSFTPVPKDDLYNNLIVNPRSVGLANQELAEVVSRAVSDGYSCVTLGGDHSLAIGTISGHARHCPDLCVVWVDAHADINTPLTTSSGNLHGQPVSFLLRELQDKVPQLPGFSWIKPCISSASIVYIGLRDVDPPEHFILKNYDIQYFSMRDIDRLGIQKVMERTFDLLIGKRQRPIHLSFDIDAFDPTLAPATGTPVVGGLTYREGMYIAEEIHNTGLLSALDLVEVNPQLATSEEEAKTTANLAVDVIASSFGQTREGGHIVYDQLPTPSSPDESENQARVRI
The experiment in a line: in vitro enzyme assay to detect the production of urea directly proportional to the activity of Arginase II. Further: in the data most compounds retested in dose-response had high values. The test is classed as functional. The following applies: 33.3 µM.

Test [6] has as its target T3, Proteasome subunit beta (Trypanosoma cruzi) (UniProt O96673).
T3 sequence (whole entry): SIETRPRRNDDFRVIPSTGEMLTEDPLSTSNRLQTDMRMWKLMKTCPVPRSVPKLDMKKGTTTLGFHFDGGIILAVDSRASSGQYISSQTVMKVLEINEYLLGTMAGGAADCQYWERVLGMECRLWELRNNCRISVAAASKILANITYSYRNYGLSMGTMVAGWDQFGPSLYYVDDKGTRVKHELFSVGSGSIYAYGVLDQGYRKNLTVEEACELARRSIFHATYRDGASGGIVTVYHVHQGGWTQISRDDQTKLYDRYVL
Description: Trypanosoma cruzi proteasome chymotrypsin-like activity (TcProtChymo) assay. Further: in the data most compounds retested in dose-response had high values. It counts as functional. The following applies: 9.37 µM.

For another test, the species on record is Homo sapiens. The experiment in a line: To identify inhibition of the IFN signalling (Jak-Stat) pathway via expression of an eGFP reporter gene under the control of an IFN-stimulated response element (ISRE) containing MxA promoter. It counts as functional. As to conditions: 30 µM. On the technique in general: Reporter assays use an easily measured gene product as a stand-in for the process of interest.

For test [7], the target named is T4, Tyrosyl-tRNA synthetase, putative (Trypanosoma cruzi (strain CL Brener)) (UniProt Q4DSP6).
T4 sequence (whole entry): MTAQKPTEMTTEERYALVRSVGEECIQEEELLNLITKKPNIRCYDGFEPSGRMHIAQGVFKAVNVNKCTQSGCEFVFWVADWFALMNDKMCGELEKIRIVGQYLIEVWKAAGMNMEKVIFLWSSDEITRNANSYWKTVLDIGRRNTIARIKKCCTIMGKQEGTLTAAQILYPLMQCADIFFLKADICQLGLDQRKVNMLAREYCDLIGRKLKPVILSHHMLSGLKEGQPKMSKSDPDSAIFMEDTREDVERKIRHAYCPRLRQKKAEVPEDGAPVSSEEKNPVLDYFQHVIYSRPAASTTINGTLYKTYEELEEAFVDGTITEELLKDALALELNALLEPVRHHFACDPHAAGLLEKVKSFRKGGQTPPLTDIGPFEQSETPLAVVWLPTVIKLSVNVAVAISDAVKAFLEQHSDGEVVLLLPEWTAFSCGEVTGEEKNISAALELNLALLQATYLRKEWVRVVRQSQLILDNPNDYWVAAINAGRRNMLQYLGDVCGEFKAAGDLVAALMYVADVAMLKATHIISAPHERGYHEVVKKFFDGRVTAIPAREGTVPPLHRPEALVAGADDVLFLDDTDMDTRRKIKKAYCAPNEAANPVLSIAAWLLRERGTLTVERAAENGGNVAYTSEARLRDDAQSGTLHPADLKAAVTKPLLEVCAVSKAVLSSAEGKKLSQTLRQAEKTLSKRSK
Description: Trypanosoma cruzi tyrosyl tRNA synthetase (TcYRS) _High Tyrosine SOP. Further: in the data most compounds retested in dose-response had high values. The test is classed as functional. As to conditions: 30 µM.

The target of test [8] is T4, Tyrosyl-tRNA synthetase, putative (Trypanosoma cruzi (strain CL Brener)). Description: Trypanosoma cruzi tyrosyl tRNA synthetase (TcYRS) SOP. The following applies: 30 µM. It counts as functional.
The target of test [9] is Chromo domain-containing protein 1 (Saccharomyces cerevisiae (strain ATCC 204508 / S288c) (Baker's yeast)) (UniProt P32657). The experiment in a line: ScCHD-1 Enzyme Inhibition Assay. Further: in the data most compounds retested in dose-response had high values. The following applies: 30 µM. The test is classed as functional.

Structures are written as SMILES. For some assays here: Potency and affinity values are given separately.

Sequence of Protein translocase subunit SecA (Escherichia coli (strain K12)) (P10408 whole entry): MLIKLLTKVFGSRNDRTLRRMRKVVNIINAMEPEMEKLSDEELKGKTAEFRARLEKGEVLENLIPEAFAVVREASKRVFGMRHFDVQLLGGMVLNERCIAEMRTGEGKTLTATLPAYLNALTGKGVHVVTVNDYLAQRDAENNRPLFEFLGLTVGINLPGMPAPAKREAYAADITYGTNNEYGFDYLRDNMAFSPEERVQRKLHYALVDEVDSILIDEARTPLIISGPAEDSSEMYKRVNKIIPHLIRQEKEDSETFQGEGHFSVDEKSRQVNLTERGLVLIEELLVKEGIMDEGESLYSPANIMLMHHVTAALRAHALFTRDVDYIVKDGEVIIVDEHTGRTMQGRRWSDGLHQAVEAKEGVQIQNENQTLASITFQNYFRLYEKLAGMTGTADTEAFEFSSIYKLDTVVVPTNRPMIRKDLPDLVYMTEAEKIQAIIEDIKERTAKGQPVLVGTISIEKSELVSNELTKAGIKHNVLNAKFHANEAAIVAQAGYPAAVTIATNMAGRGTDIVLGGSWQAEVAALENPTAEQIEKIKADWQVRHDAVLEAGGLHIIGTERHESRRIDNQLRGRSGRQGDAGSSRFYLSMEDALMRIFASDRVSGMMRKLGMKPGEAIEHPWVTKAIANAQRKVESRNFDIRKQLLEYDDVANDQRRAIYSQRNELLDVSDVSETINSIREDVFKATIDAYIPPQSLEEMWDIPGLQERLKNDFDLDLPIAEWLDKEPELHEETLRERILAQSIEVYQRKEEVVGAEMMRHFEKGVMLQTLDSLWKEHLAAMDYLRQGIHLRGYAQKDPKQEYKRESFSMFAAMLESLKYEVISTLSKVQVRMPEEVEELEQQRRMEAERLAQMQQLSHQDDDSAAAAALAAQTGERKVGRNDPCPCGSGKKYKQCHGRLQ
Sequence of Chromo domain-containing protein 1 (Saccharomyces cerevisiae (strain ATCC 204508 / S288c) (Baker's yeast)) (P32657 whole entry, the tested form may be a part): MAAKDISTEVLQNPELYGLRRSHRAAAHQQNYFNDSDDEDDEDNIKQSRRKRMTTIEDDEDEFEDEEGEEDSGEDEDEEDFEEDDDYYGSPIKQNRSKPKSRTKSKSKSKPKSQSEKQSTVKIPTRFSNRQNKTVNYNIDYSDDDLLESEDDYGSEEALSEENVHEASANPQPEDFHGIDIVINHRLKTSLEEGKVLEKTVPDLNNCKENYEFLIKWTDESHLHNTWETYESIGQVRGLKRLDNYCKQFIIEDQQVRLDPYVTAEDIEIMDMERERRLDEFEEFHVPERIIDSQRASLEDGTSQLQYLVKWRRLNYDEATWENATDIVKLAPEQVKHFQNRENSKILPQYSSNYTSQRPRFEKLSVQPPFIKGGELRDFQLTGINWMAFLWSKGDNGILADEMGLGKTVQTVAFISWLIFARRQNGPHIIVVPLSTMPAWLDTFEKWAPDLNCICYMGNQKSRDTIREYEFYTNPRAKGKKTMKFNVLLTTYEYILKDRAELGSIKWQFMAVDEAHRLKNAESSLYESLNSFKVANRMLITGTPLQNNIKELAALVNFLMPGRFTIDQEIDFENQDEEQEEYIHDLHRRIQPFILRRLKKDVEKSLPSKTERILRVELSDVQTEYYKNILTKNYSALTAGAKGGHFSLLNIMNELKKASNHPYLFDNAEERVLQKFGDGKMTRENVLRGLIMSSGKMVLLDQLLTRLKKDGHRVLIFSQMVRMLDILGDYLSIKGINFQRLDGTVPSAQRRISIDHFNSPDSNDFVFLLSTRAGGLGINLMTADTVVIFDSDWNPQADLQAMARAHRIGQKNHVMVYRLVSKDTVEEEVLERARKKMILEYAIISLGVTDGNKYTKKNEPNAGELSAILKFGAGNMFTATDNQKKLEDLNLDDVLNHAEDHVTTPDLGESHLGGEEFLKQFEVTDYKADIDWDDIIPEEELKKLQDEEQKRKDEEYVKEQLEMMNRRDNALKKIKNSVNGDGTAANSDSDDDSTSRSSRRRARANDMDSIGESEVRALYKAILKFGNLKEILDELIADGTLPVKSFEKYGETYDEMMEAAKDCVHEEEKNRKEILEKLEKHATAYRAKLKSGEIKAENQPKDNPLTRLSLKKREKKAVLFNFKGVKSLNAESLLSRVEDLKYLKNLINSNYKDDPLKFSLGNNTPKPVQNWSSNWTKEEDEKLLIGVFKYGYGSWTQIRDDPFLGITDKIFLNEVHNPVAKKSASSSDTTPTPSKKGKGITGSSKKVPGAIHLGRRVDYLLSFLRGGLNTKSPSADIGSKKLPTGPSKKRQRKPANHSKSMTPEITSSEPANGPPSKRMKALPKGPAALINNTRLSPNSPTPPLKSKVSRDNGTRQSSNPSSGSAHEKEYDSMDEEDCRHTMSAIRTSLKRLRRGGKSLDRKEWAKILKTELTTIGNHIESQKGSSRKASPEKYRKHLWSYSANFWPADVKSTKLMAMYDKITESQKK
Sequence of Sialic acid-binding Ig-like lectin 9 (Homo sapiens) (Q9Y336 whole entry): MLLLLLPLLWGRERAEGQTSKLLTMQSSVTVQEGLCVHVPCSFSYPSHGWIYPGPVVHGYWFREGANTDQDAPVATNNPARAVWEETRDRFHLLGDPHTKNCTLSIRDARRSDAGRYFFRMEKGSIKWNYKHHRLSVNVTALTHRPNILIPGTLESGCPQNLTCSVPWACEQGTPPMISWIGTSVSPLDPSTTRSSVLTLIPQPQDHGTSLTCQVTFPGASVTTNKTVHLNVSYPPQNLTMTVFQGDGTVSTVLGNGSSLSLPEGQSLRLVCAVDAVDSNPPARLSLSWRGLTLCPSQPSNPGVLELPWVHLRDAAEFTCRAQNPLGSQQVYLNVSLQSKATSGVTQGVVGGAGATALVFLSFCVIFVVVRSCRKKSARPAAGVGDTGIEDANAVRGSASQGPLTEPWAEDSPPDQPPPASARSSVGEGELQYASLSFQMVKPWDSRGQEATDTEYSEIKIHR

Regarding `COc1ccc(NC(=O)C2CCOC2)c(N2CCN(C(C)=O)CC2)n1` (stereo not given), the Percent Effect in test [1] is -2.36%; in test [2], 2.7%; in [3] it was -66.2%; in test [4], 2.08%; in the test with Trypanosoma cruzi it was -0.391%; in test [5], 2.5%. Further, the Percent Effect is 19.7% in test [6]; 2.27% in the test filed under Homo sapiens; 8.91% in [7]; 11% in [8]; -5.79% in test [9].

With `O=C1CC[C@H]2[C@H](CCN2C(=O)C2CCOCC2)N1Cc1ccncc1`, the Percent Effect was -2.75% in test [1]; 22.7% in test [2]; -7.93% in test [3]; 0.426% in [4]; 2.95% with Trypanosoma cruzi; -3.35% in test [5]. Further, the Percent Effect in test [6] was 17.7%; in the test filed under Homo sapiens it was -2.05%; in test [7] it was 6.35%; in test [8] it was 15.4%; in test [9], -9.4%.

Consider `CCC(C)NC(=O)Nc1ccc(CN2CCOC2=O)cc1` (stereo not given), for which the Percent Effect in [1] is -5.29%; in test [2], -6.94%; in [3], -16.3%; in test [4], -0.797%; in the test on Trypanosoma cruzi, -5.15%; in test [5], 0%. In addition, the Percent Effect in test [6] is 12.1%; in the test filed under Homo sapiens, 21%; in test [7] it was -2.1%; in test [8], -5.13%; in test [9], -1.28%.

With `CCN1CCN(c2nc(C(C)C)nc3c(C)nn(CC)c23)CC1`, the Percent Effect in test [1] is -8.3%; in [2], 0%; in test [3], -2.21%; in test [4], 5.36%; in the test on Trypanosoma cruzi, -1.28%; in test [5], -5.52%. For the same molecule, the Percent Effect is -0.832% in test [6]; 1.81% in the test filed under Homo sapiens; -2.15% in test [7]; -48.1% in [8]; -0.207% in test [9].

Regarding `Cc1nc(CN2CCC3(CCCN(Cc4cnn(C)c4)C3)C2=O)cs1` (stereo not given), the Percent Effect in test [1] was 2.6%; in test [2], 10.7%; in test [3], -6.96%; in [4] it was 4.34%; in the test on Trypanosoma cruzi, -5.79%; in test [5], -57.2%. Moreover, the Percent Effect in test [6] was 10.3%; in the test filed under Homo sapiens, -6.36%; in test [7], 3.12%; in test [8], 10%; in test [9], -5.7%.

For `O=C(CSC1=NS(=O)(=O)c2cc(F)ccc2N1)c1ccc(Cl)cc1`, the Percent Effect was -1.43% in [1]; 0% in test [2]; 2.41% in test [3]; -0.28% in [4]; -5.42% with Trypanosoma cruzi; 4.52% in test [5]. In addition, the Percent Effect was 6.44% in test [6]; 11.1% in the test listed under Homo sapiens; 4.23% in [7]; 11.5% in test [8]; -7.8% in test [9].

Consider `O=C(c1cc(=O)[nH]c(=O)[nH]1)N1CCCCC1c1ccc(F)cc1` (stereo not given), for which the Percent Effect is 1.51% in [1]; 4.17% in test [2]; 0.748% in test [3]; -6.89% in test [4]; -3.21% in the test with Trypanosoma cruzi; 3.97% in test [5]. The Percent Effect was 16.8% in test [6]; -0.138% in the test filed under Homo sapiens; 5.26% in [7]; 2.56% in test [8]; -2.94% in [9].

For `CCn1nc(CC(C)C)cc1C(=O)N1CC[C@@H](O)C1`, the Percent Effect is -4.98% in test [1]; 18.7% in [2]; -5.58% in [3]; 22.7% in test [4]; 2.82% in the test with Trypanosoma cruzi; 9.38% in test [5]. In addition, the Percent Effect was 12.7% in test [6]; -2.86% in the test listed under Homo sapiens; 3.83% in test [7]; 13.6% in test [8]; 92.8% in test [9].

For `O=C(NCC1CCCO1)c1c(-n2cnnn2)sc2c1CCC2` (stereo not given), the Percent Effect was -5.27% in [1]; 5.26% in test [2]; 6.31% in test [3]; -1.47% in [4]; -2.82% in the test on Trypanosoma cruzi; 3.55% in test [5]. Further, the Percent Effect in test [6] was 17.6%; in the test listed under Homo sapiens, -12.3%; in test [7] it was 3.19%; in test [8], 7.79%; in [9] it was -4.34%.

Turning to `O=C(N1CCCO1)[C@@]12CCO[C@@H]1CCN(Cc1ccccc1)C2`, the Percent Effect is -2.49% in [1]; 2.67% in [2]; -2.01% in [3]; 8.06% in test [4]; -4.25% in the test on Trypanosoma cruzi; -22.8% in [5]. Besides, the Percent Effect is 6.67% in test [6]; 0.724% in the test listed under Homo sapiens; 4.17% in test [7]; 10% in test [8]; -6.13% in test [9].

Values taken from ChEMBL document CHEMBL3988442, “University of Dundee, Small-Polar-MMV Screening Library” (2021).
